# Whole data set: some 25,000 sequences, median “ln(normalized median fluorescence intensity)” near 9.7, cut for the highest 2% near 11. The list comes from a sample in which the highest values are over-represented; it also holds similar and randomly drawn sequences.
# Test system: PfAP2-HC AP2 domain (GST-tagged)
# Experiment: gcPBM binding intensity (ln(normalized median fluorescence intensity)); higher = stronger DNA binding
# In short: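 Binding intensity is defined as the maximum Masliner-normalised natural-log median intensity across replicate spots for either probe orientation. It was measured on an Agilent 4 × 180k array of primer-extended double-stranded 36-bp intergenic genomic probes and negative controls, to which GST-tagged P. falciparum DNA-binding domains made in E. coli were applied for 1 h in 1× PBS with 1% milk, 0.2 mg/ml BSA, 0.5% salmon testes DNA and 0.03% Triton X-100. Detection was by Alexa488 anti-GST antibody and scanning at 488 nm.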
row,Sequence,gcPBM binding intensity (ln)
1,GTATCAAAAGAATACACACACACATACCTATAAATA [CACACA_site7737],10.8
2,TTTTTTTTTTTGGTTACACACATTTGTATATTCTCA [CACACA_site134],9.89
3,ATACATATATATATATGTACACACATTAATAAAAAA [XGTACX_site6874],9.89
4,GTAAAAAAATAGCACACACACAAAAACACGCACAAA [CACACA_site6723],11.4
5,TACCCACGTATATATATACACACTAATATACACCCA [CACACA_site9381],9.88
6,AAAAAAAAAAAAAATACACACAAACACAAATTAAAT [CACACA_site5982],10.8
7,GTAAAAAAAGAGCACACACACAAAAACACCCACAAA [CACACA_site1292],10.9
8,AATAAATATAGGTACACACACAAATATGTACATATC [CACACA_site6976],10.2
9,TATACAGATGGACACACACACATATATATATATATA [CACACA_site5272],11
10,TCATTTCACGGACACACACACACAATATATTTCCTT [CACACA_site6023],10.9
11,TTTTAAAAATCTATATGTACACAATACGTCTATAAA [XGTACX_site5787],9.54
12,TAATATATTAATATATGTACATATTTATATATCTAC [XGTACX_site7117],9.81
13,AAAAAAAAAAAACACACACACAAATACAAATACATA [CACACA_site415],11.5
14,GCACTAAAAAAATAAACACACAGATTTATATAATAT [CACACA_site1381],9.79
15,AATGATCATAAATACACACACACAAAAAAAAAAAAA [CACACA_site6072],10.3
16,CACTAAAATAAACACACACACACACCGATATATATA [CACACA_site9379],10.8
17,AATCACAACAGACACACACACAAAAAAAAAAAAAAA [CACACA_site1442],10.1
18,ATTTATTTATATTTAGTGCAATACTATTTTTAAATA [GTGCAC_site9886],9.48
19,CACAGACACCCATACACACACATACCCATATATATA [CACACA_site5023],10.3
20,TTTAATCAAATTAAAAGTACAGAATTGTTCATGTAG [XGTACX_site1229],9.53
21,TTGGCATACAGACACACACACACACGCCCACATATA [CACACA_site6425],10.7
22,AACGAACACTATTACACACATACATACATATGTATG [CACACA_site1859],10.1
23,TACATGTATAAATAAGCACACATGTGGATATGTACA [CACACA_site93],10

row,Sequence,gcPBM binding intensity (ln)
1,TATACACATATATAAACACACAAAAAAAAAAAAAAA [CACACA_site7041],9.57
2,TTATTTATCAAAAAATGTACAAAAATATATAAACAA [XGTACX_site940],9.6
3,TATATATATAAAAAAAGTACGTATTTAATAAAAATA [XGTACX_site4992],9.88
4,AAAAAAAAAAAAAAAACACACATATAGATTTATATA [CACACA_site7196],9.88
5,CAAATACACGGACACACACACACAAAAAAAAAAAAA [CACACA_site6385],11
6,GTTATATAAAAATATTGTACATTCTATATAAAGTCA [XGTACX_site4418],9.47
7,TTAATAACAAAATAAACACACATATATAAATACACA [CACACA_site6849],10.5
8,ATATACTTTTTTTTTTTTTTTTTAACGTTATTTATG [CACACA_negctrl_site1277],9.64
9,TATTAAACGAAACACACACACACACCCATATATAAA [CACACA_site759],11.5
10,ATATATTTATATTGTACACACATTTATGCATATATA [CACACA_site7502],9.96
11,AAAAAATAAATAAACATAAATAAATAAATAAATATA [XGTACX_negctrl_site340],9.73
12,TATCATTGTTCATGCTTGCACTTTTGTTACTGTTCC [GTGCAC_site9425],9.87
13,TATATATAAAAACACACACACACACCCTATAATTAT [CACACA_site4063],11.3
14,AAAAAAAAAAAAGAAACACACATATATATATATATA [CACACA_site140],9.68
15,CACATACACATACACATACACACGCATAGAAACATA [CACACA_site2136],10.5
16,GAAAAACAAATATATTAACACACAAACATATAAACA [CACACA_site9315],10.2
17,TGCATATGCATTATTTGTACATATGTAGATAATTAT [XGTACX_site6930],9.63
18,TAAACACCCATATAAACACACATACATACATACATA [CACACA_site5383],10.4
19,AACAAAATAAGACACACACACAAATGTACCTATATA [CACACA_site7189],10.4
20,AAAAAATTTATAAAAGCACACAAAATAAAAAAAAAT [CACACA_site8420],9.78
21,TAATTAAAATTATTTATAAATTAGTATATTTCTATA [CACACA_negctrl_site663],9.42
22,ATAAATAAATAAATAAATAAATAAATAAATATATAT [CACACA_negctrl_site1728],9.74
23,GATAATTACGGACACACACACACACGCACAACTAAA [CACACA_site7254],10.7
